Assay results reported in PMC5700166.
Numbering of substitutions follows the chain as printed.

Experiments:
Assay in all cases: protein-binding microarray (PBM); PBM: ~300 nM protein, 6 mM HEPES pH 7.8, 80 mM KCl, 0.5 mM EDTA, 0.5 mM EGTA, 6% glycerol, 35 ng/ul poly-dIdC, 1% milk, 1 h, room temperature; Ap Aiptasia and Nv Nematostella (sea anemones) / Co Capsaspora / Aq Amphimedon (sponge) / Dm Drosophila / Hu human; RHD is the Rel homology domain; high values mean tight binding
Settings in all cases: dsDNA, one strand shown
GST-Ap-NF-kB RHD = biological target: T1, GST-Ap-NF-kB RHD (Exaiptasia pallida (Aiptasia), UniProt A0A913YAJ5 2-422)
T1 sequence: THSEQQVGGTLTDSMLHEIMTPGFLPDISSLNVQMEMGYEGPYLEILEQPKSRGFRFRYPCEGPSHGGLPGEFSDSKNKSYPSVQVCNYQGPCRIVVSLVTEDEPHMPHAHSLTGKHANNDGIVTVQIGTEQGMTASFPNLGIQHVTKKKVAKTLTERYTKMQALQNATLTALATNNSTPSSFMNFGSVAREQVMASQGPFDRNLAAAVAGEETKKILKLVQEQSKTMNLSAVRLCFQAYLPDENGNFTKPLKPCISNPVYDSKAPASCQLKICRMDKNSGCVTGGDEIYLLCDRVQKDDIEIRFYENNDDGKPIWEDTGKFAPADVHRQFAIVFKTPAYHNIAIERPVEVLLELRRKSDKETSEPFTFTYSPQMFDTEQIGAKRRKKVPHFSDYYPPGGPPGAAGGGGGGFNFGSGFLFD

[1] = biological target: T2, GST-Nv-NF-kB (Cys allele) (Nematostella vectensis, UniProt E5G601 2-411)
T2 sequence: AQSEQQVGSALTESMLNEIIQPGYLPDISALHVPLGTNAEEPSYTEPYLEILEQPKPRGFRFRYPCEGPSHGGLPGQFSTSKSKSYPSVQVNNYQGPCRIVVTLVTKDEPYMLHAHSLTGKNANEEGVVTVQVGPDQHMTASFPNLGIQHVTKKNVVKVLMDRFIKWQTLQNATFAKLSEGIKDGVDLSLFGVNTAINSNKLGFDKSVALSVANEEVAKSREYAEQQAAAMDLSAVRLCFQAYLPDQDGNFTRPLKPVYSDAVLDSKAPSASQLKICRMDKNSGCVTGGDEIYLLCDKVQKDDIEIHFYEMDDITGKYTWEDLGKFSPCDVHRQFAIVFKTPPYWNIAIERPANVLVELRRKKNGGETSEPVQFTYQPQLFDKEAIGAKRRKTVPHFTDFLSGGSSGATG

[2] = biological target: T3, GST-Nv-NF-kB (Ser allele) (Nematostella vectensis, UniProt A7UNT2 2-411)
T3 sequence: T2 sequence with Q21R, C66S, S207N, E215Q, V217A, E225K, A268E, D399E

GST-Co-NF-kB = biological target: T4, GST-Co-NF-kB (Capsaspora owczarzaki, UniProt F1ARL5 200-546)
T4 sequence: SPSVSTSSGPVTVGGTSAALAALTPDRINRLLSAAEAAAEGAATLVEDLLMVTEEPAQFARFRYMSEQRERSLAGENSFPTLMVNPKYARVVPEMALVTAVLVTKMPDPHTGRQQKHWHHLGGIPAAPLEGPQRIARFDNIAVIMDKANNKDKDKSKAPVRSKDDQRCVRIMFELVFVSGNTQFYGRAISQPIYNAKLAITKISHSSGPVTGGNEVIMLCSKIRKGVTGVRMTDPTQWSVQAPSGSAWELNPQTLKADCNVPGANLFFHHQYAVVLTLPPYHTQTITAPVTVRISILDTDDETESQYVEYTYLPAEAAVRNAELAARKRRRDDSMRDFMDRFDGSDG

GST-Dm-Relish = biological target: T5, GST-Dm-Relish (Drosophila melanogaster, UniProt Q94527 99-473)
T5 sequence: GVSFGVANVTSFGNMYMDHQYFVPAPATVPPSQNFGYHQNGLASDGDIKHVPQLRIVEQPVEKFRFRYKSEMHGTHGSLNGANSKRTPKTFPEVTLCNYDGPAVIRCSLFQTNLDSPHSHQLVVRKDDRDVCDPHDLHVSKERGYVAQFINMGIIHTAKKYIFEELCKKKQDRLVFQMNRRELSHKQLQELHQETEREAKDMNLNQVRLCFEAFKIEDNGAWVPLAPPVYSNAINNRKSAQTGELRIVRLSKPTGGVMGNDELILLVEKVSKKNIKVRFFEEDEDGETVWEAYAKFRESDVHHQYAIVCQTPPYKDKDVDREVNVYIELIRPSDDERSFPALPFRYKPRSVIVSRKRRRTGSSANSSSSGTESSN

GST-Aq-NF-kB = biological target: T6, GST-Aq-NF-kB (Amphimedon queenslandica, UniProt A9Y5G7 2-389)
T6 sequence: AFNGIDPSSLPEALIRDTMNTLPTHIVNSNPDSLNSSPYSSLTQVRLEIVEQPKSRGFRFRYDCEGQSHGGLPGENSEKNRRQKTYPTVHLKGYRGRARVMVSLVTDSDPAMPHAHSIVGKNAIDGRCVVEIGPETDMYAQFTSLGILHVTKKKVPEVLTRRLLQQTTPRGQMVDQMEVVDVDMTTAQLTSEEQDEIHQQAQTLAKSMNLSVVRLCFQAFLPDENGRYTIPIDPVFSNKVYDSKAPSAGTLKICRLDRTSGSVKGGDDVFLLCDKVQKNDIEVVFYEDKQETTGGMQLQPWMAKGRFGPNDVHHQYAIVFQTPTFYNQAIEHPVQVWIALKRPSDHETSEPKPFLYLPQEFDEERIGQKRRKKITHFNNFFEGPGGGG

GST-Hu-p50 = GST-Hu-p50 (Homo sapiens, UniProt P19838 7-356)
GST-Hu-p50, sequence (P19838 7-356): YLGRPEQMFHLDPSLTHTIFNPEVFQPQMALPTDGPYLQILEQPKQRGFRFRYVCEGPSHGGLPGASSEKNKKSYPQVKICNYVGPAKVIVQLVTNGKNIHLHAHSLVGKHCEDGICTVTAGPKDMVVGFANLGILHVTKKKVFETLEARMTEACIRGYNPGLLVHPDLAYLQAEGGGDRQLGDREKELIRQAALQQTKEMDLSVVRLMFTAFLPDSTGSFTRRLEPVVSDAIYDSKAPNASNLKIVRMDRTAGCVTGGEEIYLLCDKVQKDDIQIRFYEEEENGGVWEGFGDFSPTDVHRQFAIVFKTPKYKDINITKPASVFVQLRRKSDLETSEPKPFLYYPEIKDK

Row | Sequence | binding signal (GST-Ap-NF-kB RHD) | binding signal [1] | binding signal [2] | binding signal (GST-Co-NF-kB) | binding signal (GST-Dm-Relish) | binding signal (GST-Aq-NF-kB) | binding signal (GST-Hu-p50)
1 | CCGATTAACATCAGGAGCTCCCCTGATGTTAATCGGGTCTTGATTCGCTTGACGCTGCTG | 4.8 z-score | 2.61 z-score | 1.84 z-score | 2.71 z-score | 1.84 z-score | 4.7 z-score | 2.1 z-score
2 | CCGATTAACATCAGGGGAAACTATGATGTTAATCGGGTCTTGATTCGCTTGACGCTGCTG | 6.82 z-score | 7.81 z-score | 10.9 z-score | 9.61 z-score | 3.46 z-score | 5.53 z-score | 6.14 z-score
3 | CCGATTAACATCAAAAAATCCCATGATGTTAATCGGGTCTTGATTCGCTTGACGCTGCTG | 4.84 z-score | 5.22 z-score | 4.17 z-score | 2.05 z-score | 8.41 z-score | 5.43 z-score | 4.75 z-score
4 | CCGATTAACATCAGGATTCCCCCTGATGTTAATCGGGTCTTGATTCGCTTGACGCTGCTG | 11.3 z-score | 10.5 z-score | 9.81 z-score | 8.01 z-score | 10.2 z-score | 8.67 z-score | 7.26 z-score
5 | CCGATTAACATCAAAAAGACCCCTGATGTTAATCGGGTCTTGATTCGCTTGACGCTGCTG | 4.67 z-score | 4.44 z-score | 3.31 z-score | 1.92 z-score | 6.3 z-score | 5.55 z-score | 4.67 z-score
6 | CCGATTAACATCAAGGGGGATATTGATGTTAATCGGGTCTTGATTCGCTTGACGCTGCTG | 5.89 z-score | 6.77 z-score | 7.37 z-score | 5.64 z-score | 5.23 z-score | 6.15 z-score | 6.33 z-score
7 | CCGATTAACATCAGGGGAAATGATGATGTTAATCGGGTCTTGATTCGCTTGACGCTGCTG | 5.75 z-score | 6.87 z-score | 9.61 z-score | 7.35 z-score | 2.27 z-score | 4.43 z-score | 5.37 z-score
8 | CCGATTAACATCATGGGGGAAAATGATGTTAATCGGGTCTTGATTCGCTTGACGCTGCTG | 5.67 z-score | 6.78 z-score | 9.23 z-score | 10.9 z-score | 3.09 z-score | 5.39 z-score | 6.88 z-score
9 | CCGATTAACATCACCCCCGCCCCTGATGTTAATCGGGTCTTGATTCGCTTGACGCTGCTG | 4.47 z-score | 3.37 z-score | 3.72 z-score | 6.71 z-score | 4.74 z-score | 4.27 z-score | 3.7 z-score
10 | CCGATTAACATCAGGGAAATACATGATGTTAATCGGGTCTTGATTCGCTTGACGCTGCTG | 3.25 z-score | 4.47 z-score | 4.73 z-score | 4.08 z-score | 8.18 z-score | 4.87 z-score | 3.02 z-score
11 | CCGATTAACATCACAGTTCCCCCTGATGTTAATCGGGTCTTGATTCGCTTGACGCTGCTG | 6.94 z-score | 6.16 z-score | 7.51 z-score | 8.18 z-score | 3.79 z-score | 4.7 z-score | 5.66 z-score
12 | CCGATTAACATCAGGGGAAAATATGATGTTAATCGGGTCTTGATTCGCTTGACGCTGCTG | 6.98 z-score | 8.57 z-score | 11.7 z-score | 10.2 z-score | 4.1 z-score | 6.25 z-score | 6.72 z-score
13 | CCGATTAACATCAAGAACCCCCGTGATGTTAATCGGGTCTTGATTCGCTTGACGCTGCTG | 6.68 z-score | 4.55 z-score | 5.31 z-score | 3.25 z-score | 8.39 z-score | 5.21 z-score | 5.41 z-score
14 | CCGATTAACATCAGGGGAATCTATGATGTTAATCGGGTCTTGATTCGCTTGACGCTGCTG | 8.26 z-score | 8.91 z-score | 10.6 z-score | 7.29 z-score | 5.84 z-score | 5.95 z-score | 6.51 z-score
15 | CCGATTAACATCAGGGGGACCCCTGATGTTAATCGGGTCTTGATTCGCTTGACGCTGCTG | 8.92 z-score | 5.39 z-score | 4.83 z-score | 4.63 z-score | 9.89 z-score | 8.54 z-score | 5.02 z-score
16 | CCGATTAACATCAAATAACCCCCTGATGTTAATCGGGTCTTGATTCGCTTGACGCTGCTG | 7.15 z-score | 7.1 z-score | 7.94 z-score | 4.2 z-score | 8.44 z-score | 7.02 z-score | 6.17 z-score
17 | CCGATTAACATCAGGGGACTCCATGATGTTAATCGGGTCTTGATTCGCTTGACGCTGCTG | 6.58 z-score | 4.64 z-score | 4.65 z-score | 1.82 z-score | 7.69 z-score | 4.63 z-score | 4.91 z-score
18 | CCGATTAACATCAGGGGGTGGGATGATGTTAATCGGGTCTTGATTCGCTTGACGCTGCTG | 2.8 z-score | 2.48 z-score | 3.52 z-score | 3.22 z-score | 3.58 z-score | 3.34 z-score | 3.07 z-score
19 | CCGATTAACATCAAAGTATCCCCTGATGTTAATCGGGTCTTGATTCGCTTGACGCTGCTG | 6.1 z-score | 5.64 z-score | 7.21 z-score | 5.48 z-score | 3.47 z-score | 4.4 z-score | 4.64 z-score
20 | CCGATTAACATCAAGGAGTTCCCTGATGTTAATCGGGTCTTGATTCGCTTGACGCTGCTG | 3.02 z-score | 2.29 z-score | 1.06 z-score | 1.52 z-score | 5.39 z-score | 4.24 z-score | 2.1 z-score
21 | CCGATTAACATCAAAAAACCCCCTGATGTTAATCGGGTCTTGATTCGCTTGACGCTGCTG | 12.1 z-score | 11.4 z-score | 12.1 z-score | 5.28 z-score | 11.4 z-score | 9.82 z-score | 8.38 z-score
22 | CCGATTAACATCAGGGAACTCCCTGATGTTAATCGGGTCTTGATTCGCTTGACGCTGCTG | 8.33 z-score | 10.6 z-score | 6.92 z-score | 3.39 z-score | 9 z-score | 9.76 z-score | 6.16 z-score
23 | CCGATTAACATCAAGAAAACCCCTGATGTTAATCGGGTCTTGATTCGCTTGACGCTGCTG | 6.98 z-score | 7.2 z-score | 6.87 z-score | 2.44 z-score | 7.76 z-score | 6.52 z-score | 6.8 z-score
